High-throughput results: PubChem BioAssay, National Center for Advancing Translational Sciences (NCATS)
SARS PLpro yeast: SARS-CoV PLP inhibition in yeast. S. cerevisiae expressing SARS-CoV PLpro, growth rescue. AID 485353. Potency, µM (top dose mostly 32.9 µM), hits mostly activators. 330,000 tested, 0.19% active; calls by dose curve; also: nearly all actives have a fitted effect of over 55% in size
Sm TGR block: S. mansoni TGR enzyme inhibition; Q962Y6; purified TGR, DTNB reduction, TNB absorbance 405 nm; Potency, µM (titrated, usually from 114 µM), hits mostly inhibitors; 360,000 tested, 3% active; AID 485364; active = well fitted inhibition curve with a large enough effect; inconclusive = small, poorly fitted or top-dose-only effect; inactive = no such curve, though single readings can be large or run the other way; also: nearly all actives have a fitted effect of over 60% in size
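TGR 20 nM + NADPH 100 uM (dispensed conc.), cpd preinc 15 min RT; start with NADPH (500 uM addition) then DTNB (15 mM addition). Kinetic TNB absorbance, 405 nm filter. Four-parameter Hill fit across titration.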
Hits are given with their value; . = inactive; ? = inconclusive; / = no result shown; [ ] = remark or other dose. The list is not random: actives were taken first. Their share in the collection is about 3%.

SMILES	SARS PLpro yeast	Sm TGR block
Cc1ccc(CN2C(=O)N/C(=C\c3cccn3-c3cccc(C(=O)O)c3)C2=O)cc1	.	35µM
O=C1c2oc3ccccc3c(=O)c2C(c2cccc(F)c2)N1CCCO (centres undefined)	.	.
CCOc1ccccc1N(CC)C(=O)Cn1ncc2c([nH]c3ccccc32)c1=O	/	.
O=C(CN1C(=O)CSc2ccc(S(=O)(=O)N3CCCC3)cc21)Nc1cccc(Cl)c1	/	.
CN(C)CC(CCC(CN(C)C)C(=O)c1ccccc1)C(=O)c1ccccc1 (centres undefined)	.	2µM
CC(=O)c1ccc(NC(=O)c2sc(-n3nc(C)c(Cc4ccccc4)c3C)nc2C)cc1	/	.
C=CCOc1ccc(C2C3=C(CCCC3=O)N(CC(=O)O)C3=C2C(=O)CCC3)cc1OCC	.	44.7µM
Clc1ccc(C2=Nn3c(nnc3-c3cccs3)SC2)cc1	.	79µM
COc1ccc(C(=O)COC(=O)c2cc(-c3ccccc3)nc3c(C)cccc23)cc1	/	.
CC1CCN(c2oc(-c3ccco3)nc2S(=O)(=O)c2ccccc2)CC1	.	.
Cc1cc(-c2ccco2)n2c(nc3ccccc32)c1C#N	.	50µM
CCN(C(=O)c1cnc2ccc(C)cn2c1=O)c1ccccc1	/	.
CCOC(=O)N1CCN(S(=O)(=O)Cc2ccccc2)CC1	.	.
O=C(CSc1nc2ccccc2n1Cc1ccc(F)cc1)N1CCN(c2ccc(F)cc2)CC1	/	.
O=C(Cn1c(=O)n(-c2ccc(Cl)cc2)c(=O)c2sc3ccccc3c21)NC1CCCC1	/	.
Cc1cc(NC(=O)CCn2c(=O)c3cccn3c3cccnc32)ccc1Br	/	.
CCn1c(SCC(=O)NCc2ccco2)nc2ccccc2c1=O	.	45µM
CCc1ccc(NC(=O)C(=O)N/N=C(\C)CC(=O)Nc2ccc(OC)cc2)cc1	.	45µM
Oc1cc2c(cc1O)[C@@H](c1ccccc1)CNCC2	.	.
Cc1c(NC(=O)COc2ccccc2Cl)c(=O)n(-c2ccccc2)n1C	.	.
Oc1cncc(Cc2ccccc2)c1	.	32µM
CC(/C=N/NC(=O)c1ccccn1)=C\c1ccco1	.	35µM
COc1cc(C2c3c(-c4cc(C)ccc4O)n[nH]c3C(=O)N2CCCO)ccc1OCCC(C)C (centres undefined)	/	.
CCOc1ccc(/C=C2\NC(=S)NC2=O)cc1	.	.
COc1ccc(-c2c(C)nn3c(N)c(-c4ccccc4)cnc23)cc1OC	.	40µM
SMILES	SARS PLpro yeast	Sm TGR block
O=C(c1cccs1)c1no[n+]([O-])c1C(=O)c1cccs1	.	0.1µM
Cc1nc2sccn2c(=O)c1S(=O)(=O)Nc1cc(Cl)ccc1O	/	.
Cc1ccccc1N=Nc1c(O)n(C)c2ccccc12	.	35µM
COc1cccc(CN2CCN(Cc3ccc(C)o3)CC2CCO)c1 (centres undefined)	.	35µM
O=C(/C=C/c1ccc(Cl)cc1)NCCCN1CCOCC1	.	.
O=C(CNC1CC1)Nc1cc(C(F)(F)F)ccc1Cl	.	.
CCSc1nc(-c2ccc(OC)cc2)nc2c1Cc1c(CO)cnc(C)c1O2	/	.
CN1c2ccccc2C(C)(C)C12CCCC(=O)N2 (centres undefined)	.	20µM
O=C(NC1CCCCC1)C(c1ccncc1)N(Cc1ccc2c(c1)OCO2)C(=O)C(F)(F)F (centres undefined)	.	44.7µM
Cc1c(NC(=O)CN(c2ccccc2)S(=O)(=O)c2ccc(F)cc2)c(=O)n(-c2ccccc2)n1C	/	.
CC(=O)OCCCNc1cc(Sc2ccc(Cl)cc2)c2nonc2c1[N+](=O)[O-]	.	3.16µM
COc1ccc(-c2nc(CSCC(=O)NC3CC3)c(C)o2)cc1OC	.	.
O=C1C2C3C=CC(C4CC34)C2C(=O)N1c1ccc2c(c1)OCO2 (centres undefined)	.	44.7µM
NC(=O)C1CCN(C(=S)c2cccs2)CC1	.	.
CCN1CCOC(=O)C1CC(=O)Nc1cccc(OC)c1 (centres undefined)	/	17.8µM
Cc1cccc([C@@H]2C[C@H]3CN(Cc4cccc(Cl)c4)C(=O)[C@]34CCCN24)n1	.	28.2µM
CCOC(=O)C1=C(C)N=c2s/c(=C\c3ccc(C(=O)O)cc3)c(=O)n2C1c1ccc(F)cc1 (centres undefined)	.	.
CCOc1ccccc1CNC(=O)CN1C(=O)CCn2nc(-c3cn(C)c4ccccc34)cc21	/	.
O=C(CC1SC2=NCCN2C1=O)Nc1ccccc1 (centres undefined)	.	.
Cc1ccc(-c2nn(-c3ccccc3)cc2/C=C/C(=O)Nc2nccs2)cc1	.	.
COC(=O)c1c(C)oc(C)c1S(=O)(=O)N1CCCC1	.	50µM
Cc1cc2c(cc3c(SCC(=O)Nc4cccc(Cl)c4C)nnc(C)n32)o1	/	.
Cc1ccc(CN(C(=O)c2ccccc2)c2ccccn2)o1	/	.
CC1(C)C2CC=C(/C=N/NC(=S)NCCc3ccccc3)C1C2 (centres undefined)	.	.
O=C(CCl)N1CCN(S(=O)(=O)Cc2ccccc2)CC1	.	16µM
SMILES	SARS PLpro yeast	Sm TGR block
CC(C)n1c(=NC(=O)c2ccco2)c(C#N)cc2c(=O)n3ccccc3cc21	.	44.7µM
Nc1c(C(=O)NC2CC2)sc2nc3c(c(-c4ccco4)c12)CC/C3=C/c1ccco1	.	5.01µM
CN(C(=O)c1ccco1)c1ccccc1C(=O)O	.	.
CCOc1ccc(-c2cc3nc(C4CCN(C(=O)OC(C)(C)C)CC4)c(C(=O)Nc4ccc(C)c(F)c4)cn3n2)cc1	/	.
CCc1ccc(NC(=S)NCc2cccnc2)cc1	.	?
CC(C)c1nn2c(=O)cc(COC(=O)c3ccccc3NC(=O)c3cccc(Cl)c3)nc2s1	/	.
O=C(NC(=S)NC1CCN(Cc2ccccc2)CC1)c1ccc(F)cc1	.	.
COc1cc2c(cc1OC)CN(Cc1ccccc1)CC2	.	.
O=C(NC1CCCCCC1)c1ccc(CS(=O)Cc2ccccc2Cl)o1 (centres undefined)	.	32µM
CCc1ccc(OCc2nc(-c3ccc(OC)c(OC)c3)no2)c(Br)c1	/	.
CCCNC(=O)c1ccc2c(=O)c(O)c(-c3cccc(Br)c3)[nH]c2c1	?	.
Clc1ccc(-c2nnc3sc(-c4ccc(Br)o4)nn23)cc1	.	.
CC(=O)N(Cc1ccccc1)c1ncc2c(n1)c(=O)c(C#N)c1ccccn12	.	45µM
COc1ccc(NC(=O)/C(=C\c2ccco2)NC(=O)c2ccco2)cc1	.	.
CCn1c(=N)n(CCOc2ccc(Br)cc2)c2ccccc21	/	.
O=C(Nc1nonc1-c1ccc(Cl)cc1)c1ccccc1F	/	.
COc1cc2c(=O)n(Cc3ccccc3)c(=O)n(CC(=O)Nc3cc(C(F)(F)F)ccc3Cl)c2cc1OC	/	.
